Screening data deposited in PubChem BioAssay by National Center for Advancing Translational Sciences (NCATS).
This is a sample that favours compounds with a hit; in the whole collection about 12% have one here.
HP1b chromo inh = inhibitors of HP1-beta chromodomain binding to methylated histone tails; Potency, µM (highest dose often 114 µM), for the others: at the top dose activity change, negative = inhibition, usual class: inhibitors; P83916; 0.56% of 390,000 active; AlphaScreen HP1-beta / biotin-H3K9me3 peptide binding; AID 540317; also: nearly all actives have a fitted effect of over 70% in size
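Compound inhibition of the preformed complex between 50 nM HP1-beta and 50 nM biotinylated H3K9me3 peptide was read by AlphaScreen. Buffer was PBS pH 7.4 with 0.01% Tween-20. Incubations ran 30 min at room temperature, with 10 ug/mL donor/acceptor beads.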
BAZ2B inh = blocks human BAZ2B; 4.4% of 360,000 active; Potency, µM (highest dose often 114 µM), without a hit: top-dose activity change, negative = inhibition, hits mostly inhibitors; Q9UIF8; AID 504333; AlphaScreen BAZ2B-H3K14Ac peptide displacement; also: % is scaled to controls: 0 for no effect and ±100 for the full control effect; nearly all actives have a fitted effect of over 60% in size
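Multi-concentration screen (max 110 uM) measuring displacement of acetylated histone H3 peptide from BAZ2B by AlphaScreen, using 50 nM protein, 50 nM peptide and 10 ug/mL streptavidin donor plus Ni-chelate acceptor beads.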
JMJD2A Tudor = inhibitors of human JMJD2A Tudor domain; AlphaScreen JMJD2A-Tudor / H3K4me3 peptide binding; Potency, µM (titrated, usually from 114 µM), without a hit: at the top dose activity change, negative = inhibition, actives largely listed as inhibitors; 4.4% of 390,000 active; AID 504339; also: % is scaled to controls: 0 for no effect and ±100 for the full control effect; nearly all actives have a fitted effect of over 50% in size
G9a block = inhibitors of human histone lysine methyltransferase G9a. AID 504332. G9a H3K9 monomethylation, AlphaScreen, 2 h. 8.8% of 350,000 active. Potency, µM (doses to about 102 µM), for the others: at the highest dose activity, negative = inhibition, hits mostly inhibitors; also: % is scaled to controls: 0 for no effect and ±100 for the full control effect; nearly all actives have a fitted effect of over 75% in size
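G9a (20 nM) preincubated 15 min RT with compounds, then 500 nM biotinylated H3K9 peptide and 20 uM SAM added; 2 h RT reaction. Monomethyl-H3K9 product detected by AlphaScreen with anti-H3K9me1 antibody, streptavidin donor and anti-rabbit IgG acceptor beads.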
Sfp PPTase inh = inhibitors of Bacillus subtilis Sfp phosphopantetheinyl transferase | 3.5% of 310,000 active | Q9F4F7 | AID 1490 | Potency, µM, without a hit: largest response in the series, negative = inhibition, actives largely listed as inhibitors | Biochemical Sfp PPTase activity, qHTS;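 also: the enzyme is Sfp with the accession as filed and its product quenches rhodamine fluorescence; 0% = enzyme reaction without inhibitor and -100% = no enzyme wells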
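Reaction rates are the 30-min fluorescence difference (ex 525, em 598 nm) in wells containing 15 nM Sfp, 5 uM rhodamine-CoA and 12.5 uM BHQ-2-YbbR at pH 7.6 with 10 mM MgCl2.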
An asterisk follows results filed as active; ? = inconclusive; nt = no result shown; [ ] = dose if it differs, or a comment. Calls follow the shape of the dose curve; as a rule, active = well fitted curve in the direction sought with a large enough effect; inconclusive = small, poorly fitted or top-dose-only effect, or another doubt; inactive = no such curve, though single readings can be large; an effect the other way counts as inactive or inconclusive. Potency is read from the fitted curve at half-maximal effect.

SMILES	HP1b chromo inh	BAZ2B inh	JMJD2A Tudor	G9a block	Sfp PPTase inh
CCOc1ccccc1NC(=O)c1c2c(nc3ccccc13)C(=O)N(C1CCCCC1)C2	19%	-32%	-33%	-20%[59 µM]	nt
O=C(N/N=C/c1cc(Cl)cc(Cl)c1O)c1ccncc1	49%	10µM*	22µM*	-4%	15%
O=C(COC(=O)c1cncc(Br)c1)NCc1ccc(F)cc1	34%	-1%	-11%	-2%	24%
CN(Cc1ccccc1)C(=O)c1[nH]cnc1C(=O)NCc1ccccc1	27%	?	-21%	2%[0.501 µM]	nt
CN(C)CCn1c(=O)n(Cc2ccccc2)c(=O)c2c3c(sc21)CCCCC3	?	?	40µM*	50µM*	-6%
CCc1ccccc1OCCCCN1CCCCC1	?	?	1.8µM*	40µM*	-1%
COc1cc(OC)cc(C(=O)NCC(=O)OCC(=O)Nc2ncc(Cl)cc2Cl)c1	-5%	-18%	-27%	71µM*	7%
O=C(O)c1cc(NC(=O)c2ccc3c(c2)C(=O)N(Cc2ccccc2)C3=O)cc(C(=O)O)c1	26%	?	9%	nt	15%
O=C(O)Cc1ccc(O)c(O)c1	?	-8%	56µM*	0.24µM*	40µM*
CN(C)Cc1cc(CCNC(=O)c2ccc(Cl)cc2)ccc1O	46%	7%	-11%	-10%	1%
CC1(C)Oc2ccc3ccc(=O)oc3c2/C(=C/Nc2ccc(O)cc2)C1=O	?	-1%	-13%[11.4 µM]	-39%	20%
O=C(N/N=C/c1ccc([N+](=O)[O-])cc1)c1ccccc1OCc1ccccc1	-11%	-39%	-12%	nt	-2%
O=S(=O)(Cc1ccco1)Cc1nc(-c2ccc(Cl)cc2)cs1	-6%	-2%	-25%	nt	25µM*
CC(C)(C)C(=O)/C(=C/c1ccc(Cl)cc1)n1cncn1	35%	4%	0%	-9%	9%
Oc1ccc2ccccc2c1C=Nc1ccccc1Br	?	?	?	nt	-18%
COc1ccc(Cl)cc1NC(=S)NNC(=O)c1cccnc1	3%	5%	-25%	25µM*	7%
CN(C)C(=S)NCc1ccccc1	-5%	3%	25µM*	nt	-6%
Cc1ccc2sc(N3CCN(C(=O)CCS(=O)(=O)c4ccc(F)cc4)CC3)nc2c1C	3%	-11%	-15%	8%[59 µM]	nt
COc1ccc(N=C(N)SCc2ccccn2)cc1	?	?	50µM*	16µM*	?
Cc1ccccc1Nc1nnc(SCC(=O)N(C)C2CCS(=O)(=O)C2)s1 (centres undefined)	25%	-2%	2%	32µM*	9%
Cc1ccc(C(=O)NCc2ccco2)cc1Br	29%	-29%	-27%	?	2%
Clc1ccc(C2=Nn3c(nnc3-c3n[nH]c4c3CCC4)SC2)cc1Cl	4%	-3%	?	11µM*	-16%
COc1ccccc1NC(=O)c1cc(S(=O)(=O)N2CCOCC2)ccc1Cl	33%	-4%	6%	4%[59 µM]	14%
O=C(N/N=C/c1ccc(Cl)cc1Cl)c1ccncc1	25%	?	-16%	nt	?
CCCCN(C(=O)c1ccc([N+](=O)[O-])s1)c1c(N)n(CC(C)C)c(=O)[nH]c1=O	12%	5%	-5%	-51%	nt
SMILES	HP1b chromo inh	BAZ2B inh	JMJD2A Tudor	G9a block	Sfp PPTase inh
O=C(NNS(=O)(=O)c1ccccc1)c1ccc(O)cc1	5%	4%	-1%	-16%[59 µM]	1%
C[C@H](CO)N1C[C@H](C)[C@@H](CN(C)C(=O)NC2CCCCC2)Oc2ccc(NS(=O)(=O)c3cn(C)cn3)cc2C1=O	42%	nt	-6%	nt	nt
Cc1ccc(NC(=S)Nc2ccccn2)cc1C	46%	-14%	4%	nt	-4%
COc1ccccc1CNc1ccnc(-c2ccccc2Cl)n1	nt	nt	nt	9%[0.501 µM]	7%
O=C(Nc1nnc(C2=COCCO2)o1)c1cccc([N+](=O)[O-])c1	27%	79µM*	-15%	-21%	7%
O=C(Nc1ccc([N+](=O)[O-])cc1)Nc1ccc2[nH]c(=O)[nH]c2c1	-7%	?	?	nt	-4%
COC(=O)CSc1nnc(-c2ccc3c(c2)OCO3)n1C	9%	5%[57.1 µM]	-11%	12%	14%
CCN(CC)C(=O)c1sc(NC(=O)c2c(OC)cccc2OC)c(C#N)c1C	-1%	-19%	-4%	18µM*	-4%
COc1cccc(OCc2cc(/C=N/Nc3ccc(C(=O)O)cc3)ccc2OC)c1	16%	56µM*	56µM*	?	-5%
S=C(NCCCn1ccnc1)Nc1cccc(Cl)c1	42%	45µM*	-12%	79µM*	4%
Cc1nc2cc(N)ccc2n1C1CCCCC1	21%	?	-35%	14µM*	-19%
CN(c1ccccc1)S(=O)(=O)c1ccc(Cl)c(C(=O)Nc2nn[nH]n2)c1	25%	?	-18%	28µM*	-12%
COC(=O)[C@@H]1CCCN1Cc1nc(Cc2ccc(OC)c(OC)c2)no1	50%	-19%	-8%	-21%	5%
COc1ccc(NC(=S)NNC(=O)c2cccnc2)cc1OC	21%	-15%	-15%	45µM*	-9%
COc1ccc(N2C(=O)C(C)(C)C2c2c(O)ccc3ccccc23)cc1 (centres undefined)	8%	-36%	?	-41%	18%
CCOc1cccc(=O)c2c(C)n(CC(=O)c3ccccc3)c(C)c12	79µM*	-28%	-27%	?	-24%
CCC(=O)/C=C1\Sc2ccc(OC)cc2N1CC	26%	2%	-15%	50µM*	50µM*
CCCCn1c(N)c(N(CC(C)C)C(=O)CSCC(=O)Nc2cccc(C)c2)c(=O)[nH]c1=O	12%	-6%	-12%	-11%	nt
CC1(C)CC(=O)C(N=Nc2ccc3ncsc3c2)=C(O)C1	14%	?	-35%	?	-10%
O=C(NNc1cccc(Cl)n1)c1ccc(Cl)nc1	39%	12%	?	12%[59 µM]	-3%
Cc1nc2n(c(=O)c1CCN1CCC(c3noc4cc(F)ccc34)CC1)CCCC2O (centres undefined)	nt	nt	nt	30µM*	nt
Cc1ccc(S(=O)(=O)N2CCOCC2)cc1C(=O)NC(=S)N1CC(C)OC(C)C1 (centres undefined)	22%	-2%	-6%	32µM*	-23%
CN(C)/C=C1\N=C(c2cccs2)OC1=O	12%	-3%	-6%	-13%	5%
